# Bioassay records from PubChem.
# In the library only some 9.3% were active in any assay of this set; here they are far more common.
# NPC1 promoter act: activators of NPC1 promoter | Potency, µM (series often up to 9.22 µM), for inactives: at the highest dose activation, hits mostly activators | Huh7 NPC1 promoter luciferase reporter, 24 h | AID 485313 | actives 2.4% (n = 320,000); also: % of control where 0% means no effect; nearly all actives have a fitted effect of over 60% in size
#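 Compounds in DMSO were transferred onto Huh7 NPC1-luciferase reporter cells pre-incubated 2 h; after 24 h at 37 °C, Amplite reagent was dispensed and luminescence recorded 10 min later.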
# FLuc modulator: inhibits or activates purified firefly luciferase, miR-21 counter-screen. P08659. purified FLuc, Km substrates, luminescence inhibition. Potency, µM (top dose mostly 57.5 µM), for the others: at the highest dose activity change, negative = inhibition, hits mostly inhibitors. actives 6.9% (n = 360,000);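 also: plate controls were vehicle for no effect and reference inhibitor for full effect; nearly all actives have a fitted effect of over 55% in size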
# Target sequence (P08659 whole entry, looked up): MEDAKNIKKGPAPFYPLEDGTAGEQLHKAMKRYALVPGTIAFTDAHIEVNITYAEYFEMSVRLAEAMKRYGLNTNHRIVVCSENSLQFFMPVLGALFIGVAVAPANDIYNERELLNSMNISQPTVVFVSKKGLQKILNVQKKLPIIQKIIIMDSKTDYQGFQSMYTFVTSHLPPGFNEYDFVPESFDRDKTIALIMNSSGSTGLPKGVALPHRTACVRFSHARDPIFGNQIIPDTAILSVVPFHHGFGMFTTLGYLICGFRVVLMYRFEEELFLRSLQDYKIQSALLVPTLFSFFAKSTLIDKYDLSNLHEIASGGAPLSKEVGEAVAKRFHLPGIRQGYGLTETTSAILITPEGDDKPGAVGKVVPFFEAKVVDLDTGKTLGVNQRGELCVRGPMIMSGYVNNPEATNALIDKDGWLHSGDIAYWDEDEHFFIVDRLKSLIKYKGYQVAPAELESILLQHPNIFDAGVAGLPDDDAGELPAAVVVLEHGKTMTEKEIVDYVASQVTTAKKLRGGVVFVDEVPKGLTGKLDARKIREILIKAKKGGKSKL
#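 Purified P. pyralis luciferase (10nM final) with 10uM D-luciferin and 10uM ATP (Km levels) in 50mM Tris acetate pH 7.5, 10mM Mg acetate, 0.01% Tween-20, 0.05% BSA; qHTS 6-point titration, ~60 µM downward; luminescence read.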
# ELG1 genotox: induces genotoxicity in HEK293T cells with luciferase-tagged ELG1 | HEK293T ELG1-luciferase reporter, luminescence, 16 h | Potency, µM (highest dose often 46 µM), for inactives: at the highest dose activity change, positive = activation, most hits filed as activators | actives 1.3% (n = 330,000) | AID 504466; also: % of control where 0% means no effect; nearly all actives have a fitted effect of over 60% in size
#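 After overnight (16 hr) compound treatment at 37 °C, ELG1-luciferase HEK293T cells were lysed with ONE-Glo; luminescence quantified 30 min later at room temperature.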
# SMN2 splice enh: increases expression of the SMN2 splice variant | actives 2.8% (n = 210,000) | HEK293 SMN2-luciferase splicing reporter, luminescence, 30-36 h | Potency, µM (top dose mostly 46.1 µM), for inactives: at the top dose activity change, positive = activation, hits mostly activators; also: % of control where 0% means no effect; nearly all actives have a fitted effect of over 55% in size
#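 qHTS luciferase splicing reporter: luminescence rises when SMN2 exon 7 is included in transfected HEK293 cells. Compound exposure lasted 30-36 h at 37C, with 4.5 mM final sodium butyrate as control, followed by a ONE-Glo read.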
# ELG1 DNA repair: inhibitors of ELG1-dependent DNA repair in HEK293T cells; Potency, µM (series often up to 46.1 µM), for inactives: at the top dose activity change, negative = inhibition, most hits filed as inhibitors; actives 2.3% (n = 330,000); HEK293T ELG1-luciferase reporter, luminescence, 16 h; DNA damage induced by 5-fluorouridine; AID 504467; also: % is scaled to controls: 0 for no effect and ±100 for the full control effect; nearly all actives have a fitted effect of over 55% in size
#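 Step one: seed 2,000 cells per well. Step two: pin-transfer compound or DMSO alongside 5-fluorouridine. Step three: incubate 16 hr, 37 °C, 5% CO2. Step four: add ONE-Glo, wait 30 min, read luminescence.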
# Rab9 prom act: Rab9 promoter activation. actives 2.8% (n = 320,000). Potency, µM (titrated, usually from 9.22 µM), inactives show at the top dose activation, negative = inhibition, actives largely listed as activators. Huh7 Rab9 promoter-luciferase reporter, luminescence, 24 h; also: % of control where 0% means no effect; nearly all actives have a fitted effect of over 60% in size
#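 Huh7 cells stably carrying a Rab9 promoter-luciferase reporter, 1500 cells per well in OP-MEM I with 10% FBS, treated with compound 24 hours at 37C. Luciferase activity read by luminescence after 10 minutes with Amplite reagent.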
# Starred values were filed as active, the others as inactive; ? = inconclusive; . = no result given; [ ] = another dose, or the depositor's remark. Calls follow the shape of the dose curve; as a rule, active = well fitted curve in the direction sought with a large enough effect; inconclusive = small, poorly fitted or top-dose-only effect, or another doubt; inactive = no such curve, though single readings can be large; an effect the other way counts as inactive or inconclusive. Potency is read from the fitted curve at half-maximal effect.
SMILES,NPC1 promoter act,FLuc modulator,ELG1 genotox,SMN2 splice enh,ELG1 DNA repair,Rab9 prom act
CC[C@@]1(c2ccccc2OC)C(=O)N(C(=O)OC)N1C(=O)OC,-6%,-2%,2%,.,-11%,-12%
CCc1ccc(OC(=O)c2ccn(CC)n2)cc1,0%,15µM*,3%,3%,12%,3%
Cc1cc(C)n2c(SCC(=O)Nc3ccc(F)cc3F)nnc2n1,0%,-2%,0%,-16%,8%,-4%
CC(C)=CCC1=C(OCC(=O)O)C(=O)c2ccccc2C1=O,-3%,4%,-1%,-14%[9.22 µM],-26%,8%
O=C(NCc1cccnc1)Nc1cc(Cl)cc(Cl)c1,3%,-7%,2%,.,6%,-4%
C/C(=C\C(=O)c1ccc(Cl)cc1)NCc1ccc2c(c1)OCO2,0%,-15%,1%,-33%,8%,-3%
CCC(Oc1ccccc1)C(=O)Nc1cc(C(F)(F)F)ccc1N1CCOCC1 (stereo not given),0%,4%,1%,.,-3%,7%
O=C(c1cc(-c2ccc(O)cc2)on1)N1CCCCCC1,1.3µM*,13µM*,?,.,?,2.5µM*
CCOC(=O)c1cc(-c2ccccc2)sc1N,29%,21µM*,15%,?,?,?
Cc1ccc(S(=O)(=O)N2[C@@H](c3ccc(C(C)(C)C)cc3)C(C(=O)O)=CC[C@H]2c2ccc(C(C)C)cc2)cc1,.,.,-5%,.,16µM*,.
C/C(=N/NS(=O)(=O)c1ccc(Cl)cc1)c1ccncc1,-4%,2%,0%,.,3%,-5%
Oc1cccc(NC(=S)Nc2cccnc2)c1,0%,1%,0%,4%,2%,2%
C#CCOCCOCCOCCNc1nc(N2CCN(C(=O)[C@H](Cc3cc4ccccc4[nH]3)n3cc([C@@H](N)C(C)CC)nn3)CC2)nc(N2CCN(C(=O)[C@H](Cc3cc4ccccc4[nH]3)n3cc([C@@H](N)CC(C)C)nn3)CC2)n1 (stereo not given in full),2%,1%,2%,.,-5%,15%
CC(C)(C)C1CCc2c(sc(NC(=O)CSc3ncn[nH]3)c2C#N)C1 (stereo not given),-9%,?,-1%,-40%,?,0%
Cc1ccc2oc(-c3cccc(NC(=S)NC(=O)/C=C/c4ccco4)c3)nc2c1,29%,15µM*,15%,-29%,?,?
Cc1nc(N2CCN(c3ccccn3)CC2)c2c(C)c(C(=O)Nc3c(F)cc(F)cc3Br)sc2n1,-1%,1%,-10%,.,23µM*,0%
COc1cc(NC(=O)Cn2nc(C(F)(F)F)c(Br)c2C)cc([N+](=O)[O-])c1,-2%,10%,-6%,6%[1.84 µM],18µM*,0%
COc1ccccc1NC(=O)CSc1nnc(-c2ccc(NC(C)=O)cc2)n1C,-1%,-6%,-2%,-5%,-3%,7%
CN1CCc2c(sc3c2C(=O)NC(c2ccc(OC(=O)c4ccccc4)cc2)N3)C1 (stereo not given),.,?,.,16µM*,.,.
Cn1c(=O)c2c(nc(NCc3ccco3)n2Cc2ccccc2Cl)n(C)c1=O,0%,3%[2.3 µM],1%,-41%,?,-4%
O=C(c1cc2c(ccc3ccccc32)o1)N1CCCCC1,1.3µM*,2.1µM*,?,.,?,0.89µM*
COc1cccc(-c2nnc(-c3ccccc3[N+](=O)[O-])o2)c1,?,9.5µM*,?,.,?,4µM*
Cc1cccc(NC(=O)CSc2nc3c([nH]c4ccccc43)c(=O)n2C)c1C,.,2%,.,.,.,.
Cc1cc(C(=O)NC2CCCCC2)c(C)n1-c1ccc(F)cc1,2.8µM*,6µM*,5.8µM*,?,?,2.5µM*
COc1ccccc1Nc1nc2cc(C)ccc2cc1C#N,11%,5%,3%,.,6%,0%
SMILES,NPC1 promoter act,FLuc modulator,ELG1 genotox,SMN2 splice enh,ELG1 DNA repair,Rab9 prom act
O=S(=O)(c1ccccc1)N1CCN(C(=S)NCCCN2CCOCC2)CC1,1%,-1%,-1%,-4%,-12%,-7%
O=C(NNc1ccccc1[N+](=O)[O-])Nc1ccccc1,0%,-26%,1%,7%,3%,-2%
Cc1cccc(C(=O)Oc2ccc(/C=N/O)cc2)c1,26%,7.6µM*,?,1%,?,15%
CN1CCN(Cc2ccc(-c3ccc(Cl)cc3)o2)CC1,8%,?,?,?,23%,17%
COc1ccc(NC(=O)COC(=O)c2ccc3ccccc3n2)cc1,2%,-1%,1%,.,0%,-6%
Cc1cc(C)n(-c2nc(NCC(C)O)c3c4c(sc3n2)COC(C)(C)C4)n1 (stereo not given),-1%,-14%,-4%,-5%,15µM*,3%
COc1cc2c(-c3cc(Br)ccc3O)nc3c(c(C)nn3-c3ccccc3)c2cc1OC,.,1%,.,5%,.,.
COc1ccc(N/C=C/C(=O)c2ccccc2)cc1,0.32µM*,0.12µM*,0.41µM*,.,?,0.13µM*
CCn1nc(C)c(/C=N\NC(=O)c2cccc(OC)c2)c1C,-4%,?,4%,-17%,16%,-4%
Cc1ccc2nc(-c3ccncc3)c(Nc3ccccc3)n2c1,-1%,0%,-1%,18µM*,11%,0%
CCCOc1ccc(-c2nc(OC)c3ccccc3n2)cc1,19%,13µM*,5%,-10%,?,3%
COc1ccc([C@@H](C)NC(=O)c2ccc3oc(C(C)C)nc3c2)cc1,?,17µM*,3%[9.26 µM],.,0%,?
COc1ccc(Nc2ncnc3ccccc23)c(OC)c1,-8%,?,6%,-33%,-7%,-2%
CCOCCCN(CCC#N)C(=O)C1CCN(S(=O)(=O)c2ccc(-n3cnnn3)cc2)CC1,-3%,1%,0%,.,2%,1%
O=C(CSCc1cnn(-c2ccccc2)c1-n1cccc1)Nc1ccc(F)cc1F,.,-1%,.,.,.,.
Cn1c2ccc(F)cc2c2nnc(SCC(=O)Nc3cccc(O)c3)nc21,4%,9.5µM*,12%,.,-7%,1%
NS(=O)(=O)c1ccc(CCNC(=O)c2ccc(C#CC3(O)CCCCC3)cc2)cc1,4%,-12%,-12%,-54%,6.5µM*,3%
Cc1ccc(C(=O)Oc2ccc(-c3nnco3)cc2)o1,0%,?,4%,.,22%,0%
O=C(Nc1ccccn1)C12CC3CC(C1)CC(C(=O)Nc1ccccn1)(C3)C2,2%,-1%,-14%,.,-26%,1%
Cc1c(/C(O)=C2/C(=O)C(=O)N(Cc3cccnc3)C2c2ccccn2)cnn1-c1ccccc1 (stereo not given),-5%,15µM*,?,-19%,?,-17%
COCCCNC(=O)C1CCCN(S(=O)(=O)c2ccc3c(c2)oc(=O)n3C)C1 (stereo not given),.,2%,.,10%,.,.
C/C(=N\NC(=O)c1c[nH]c2ccccc12)c1ccc2c(c1)OCO2,3%,27µM*,8%,17%,?,28%
COc1ccc(C(=O)NCCn2cc(SCC(=O)NCc3ccco3)c3ccccc32)cc1,20%,17µM*,5%,-50%,?,?
CCSc1nnc(-c2ccccc2SC)o1,-1%,?,-6%,6%,?,2%
CS(=O)(=O)C1=NSC2=NC(=O)/C(=C\c3cccn3-c3ccccc3Cl)C(=N)N21,0%,27µM*,2%,-2%,-9%,16%
